FMDV inh – antivirals against foot and mouth disease virus; FMDV antiviral cell-based qHTS; Potency, µM (titrated, usually from 57.9 µM), actives largely listed as inhibitors; hit rate 1.2% among 410,000; AID 1159524; calls by dose curve; tested in HEK293T cells; note: read-out not given here; nearly all actives have a fitted effect of over 45% in size
MARV entry inh – inhibitors of Marburg virus binding or cell entry; Marburg virus pseudotyped entry inhibition, cell reporter; hit rate 1.8% among 300,000; Potency, µM (doses to about 37.8 µM), usual class: inhibitors; AID 540276; calls by dose curve; tested in HEK293 cells
VACV mCherry inh – vaccinia inhibition (mCherry reporter) | Vaccinia virus mCherry reporter infection, fluorescence | AID 720579 | hit rate 0.63% among 310,000 | Potency, µM (highest dose often 36.5 µM), usual class: inhibitors; calls by dose curve; tested in A549 cells; note: nearly all actives have a fitted effect of over 35% in size
Vaccinia Venus – inhibitors of vaccinia virus (Venus reporter). Vaccinia virus Venus reporter expression, fluorescence. Potency, µM (titrated, usually from 36.5 µM), most hits filed as inhibitors. hit rate 0.46% among 330,000; calls by dose curve; tested in A549 cells; note: nearly all actives have a fitted effect of over 30% in size
Lassa entry inh – inhibitors of Lassa virus binding or cell entry; hit rate 1.2% among 300,000; Lassa virus pseudotype entry inhibition, cell reporter; Potency, µM (series often up to 37.9 µM), hits mostly inhibitors; calls by dose curve; tested in HEK293 cells; note: nearly all actives have a fitted effect of over 50% in size
HCMV antiviral – blocks human cytomegalovirus replication | activity change, negative = inhibition, % at 57.5 µM | HFF cells, HCMV-luciferase reporter, 72 h; stronger effect = lower value | hit rate 4.5% among 410,000 | AID 1259415; in the data active = activity change below about -60%; inconclusive = no clear call, values can overlap the other calls; inactive = above about -39%
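Two compound doses tested in HFFs infected with HCMV-luciferase, MOI 1 PFU/cell, 72 h at 37C. Lysate luminescence read with OneGlo; data normalized against buffer-only and 10uM Salinomycin inhibitor controls.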
Hits are given with their value; [ ] = dose if it differs, or a comment. An excerpt weighted towards active compounds, which were near 6.5% of everything screened.

COc1cc(NC(=O)c2cc3ccccc3o2)ccc1NC(=O)c1ccco1 was read as FMDV inh inactive, MARV entry inh inactive, VACV mCherry inh inactive, Vaccinia Venus inactive, Lassa entry inh inactive and HCMV antiviral inactive.
Screening O=C1[C@H]2[C@@H]3[C@@H](O)[C@H](O)CC(=NOCc4ccccc4)[C@H]3CC[C@H]2C(=O)N1C[C@@H]1CCCO1 returned MARV entry inh inactive.
`OC1COC(OCc2ccccc2)C(O)C1O` (centres undefined) gave FMDV inh inactive, MARV entry inh inactive, VACV mCherry inh inactive, Vaccinia Venus inactive, Lassa entry inh inactive and HCMV antiviral inactive.
For COc1ccc(NC(=O)C2CCN(C3=NS(=O)(=O)C(c4ccc(C)c(C)c4)=C3C)CC2)c(OC)c1 the results were FMDV inh inactive, VACV mCherry inh inactive, Vaccinia Venus inactive, Lassa entry inh inactive and HCMV antiviral inactive.
Screening O=S(=O)(c1ccccc1)N1N=C(c2ccccc2)CC1c1ccccc1 (centres undefined) returned FMDV inh inactive, MARV entry inh inconclusive, VACV mCherry inh inactive, Vaccinia Venus inactive, Lassa entry inh inactive and HCMV antiviral -74.
Screening O=C(Cc1ccccc1[N+](=O)[O-])Nc1ccccc1C(=O)N1CCOCC1 returned FMDV inh inactive, MARV entry inh inactive, VACV mCherry inh inactive, Vaccinia Venus inactive, Lassa entry inh 10µM and HCMV antiviral inactive.
Screening O=C(Cc1ccc(Cl)cc1)NO returned VACV mCherry inh inactive and Vaccinia Venus inactive.
Screening CCO[C@@H]1OC(C(=O)Nc2ccccc2)=C[C@H](c2ccc(Br)cc2)[C@H]1CCCO returned FMDV inh inactive, VACV mCherry inh inactive, Vaccinia Venus inactive and HCMV antiviral inactive.
Screening Cc1noc(/C=C/N(C)C)c1S(=O)(=O)N1CCN(c2ccccc2)CC1 returned FMDV inh inactive, VACV mCherry inh inactive, Vaccinia Venus inactive and HCMV antiviral -86.
For O=C(CN1CCN(Cc2ccccc2)CC1)N/N=C/c1ccc(Br)s1 the results were FMDV inh inactive, MARV entry inh inconclusive, VACV mCherry inh inactive, Vaccinia Venus inactive, Lassa entry inh inconclusive and HCMV antiviral -107.
Screening Cc1ccc(C2C=C(c3ccccc3OC(F)F)Nc3ncnn32)cc1 (centres undefined) returned FMDV inh inactive, MARV entry inh inactive, VACV mCherry inh inactive, Vaccinia Venus inactive, Lassa entry inh inactive and HCMV antiviral inactive.
`NNC(=O)c1cc2c(N3CCC(Cc4ccccc4)CC3)ncnc2s1` gave FMDV inh 14.1µM, MARV entry inh inactive, VACV mCherry inh inactive, Vaccinia Venus inactive, Lassa entry inh 10µM and HCMV antiviral inconclusive.
`C[n+]1ccc(/C=C/c2cc[n+](C)c3ccccc23)c2ccccc21` gave VACV mCherry inh inconclusive and Vaccinia Venus 10µM.
Cc1ccccc1Oc1nc2ccccn2c(=O)c1/C=C(\C#N)C(=O)Nc1c(C)n(C)n(-c2ccccc2)c1=O was read as FMDV inh 22µM, MARV entry inh inactive, VACV mCherry inh inactive, Vaccinia Venus inactive, Lassa entry inh inactive and HCMV antiviral inactive.
Cc1sc(-c2cc3c([nH]c2=O)CC(c2ccccc2)CC3=O)nc1-c1ccc(Cl)cc1 (centres undefined) was read as FMDV inh inactive, MARV entry inh inactive, VACV mCherry inh inactive, Vaccinia Venus inactive, Lassa entry inh inactive and HCMV antiviral inactive.
Screening O=C1C=CC2(O[C@H](c3ccccc3)[C@@H](c3ccccc3)O2)[C@H](Sc2ccccc2O)C1 returned FMDV inh 7.9µM, MARV entry inh inconclusive, VACV mCherry inh 10µM, Vaccinia Venus inconclusive, Lassa entry inh 6.3µM and HCMV antiviral -100.
For COc1ccc(NC(=O)c2cccc(S(=O)(=O)N3CCCCCC3)c2)cc1 the results were FMDV inh inactive, MARV entry inh inactive, VACV mCherry inh inactive, Vaccinia Venus inactive, Lassa entry inh inactive and HCMV antiviral -88.
For Cc1ccccc1C(=O)NC(CC(C)C)C(=O)Nc1cccc(S(=O)(=O)N(C)C)c1 (centres undefined) the results were FMDV inh inactive, VACV mCherry inh inactive, Vaccinia Venus inactive and HCMV antiviral inactive.
Screening Cc1ccc(SCc2nc(-c3ccc(C(=O)NCC(C)c4ccccc4)cc3)oc2C)cc1 (centres undefined) returned FMDV inh inconclusive, VACV mCherry inh inactive, Vaccinia Venus inactive, Lassa entry inh inconclusive and HCMV antiviral inactive.
O=C(NCC(NS(=O)(=O)OCC(Cl)(Cl)Cl)c1ccccc1)C(F)(F)F (centres undefined) was read as FMDV inh inactive, VACV mCherry inh inactive, Vaccinia Venus inconclusive and HCMV antiviral -74.
Screening Cc1nc(-c2c(-c3ccc(O)cc3O)noc2C(F)(F)F)cs1 returned FMDV inh 35.5µM, MARV entry inh inconclusive, Vaccinia Venus inconclusive, Lassa entry inh inconclusive and HCMV antiviral -67.0.
Screening Cc1ccc(C(=O)Nc2cccc(C(=O)OCc3cc(=O)n4c5c(sc4n3)CCCC5)c2)cc1 returned FMDV inh inactive, VACV mCherry inh inactive, Vaccinia Venus inactive, Lassa entry inh inactive and HCMV antiviral -88.
`O=C(Cc1cccs1)N1CCN(c2nc(-c3ccc(Cl)cc3)cs2)CC1` gave FMDV inh inconclusive, MARV entry inh inconclusive, Lassa entry inh inactive and HCMV antiviral -108.
CC(=O)c1cn(CC(=O)Nc2cccc(C)c2C)c2ccccc12 was read as FMDV inh inconclusive, MARV entry inh inconclusive, VACV mCherry inh inactive, Vaccinia Venus inactive, Lassa entry inh inactive and HCMV antiviral -70.
Screening O=C(COc1ccccc1)Nc1ccc(-c2nnc(-c3ccco3)o2)cc1 returned FMDV inh inactive, MARV entry inh inactive, Vaccinia Venus inactive, Lassa entry inh inactive and HCMV antiviral inactive.
`COc1cccc(/C=N/NC(=O)C(=O)N2CCCCCC2)c1O` gave FMDV inh inactive, MARV entry inh inconclusive, VACV mCherry inh 12.6µM, Vaccinia Venus inactive, Lassa entry inh inconclusive and HCMV antiviral inactive.
For COC(=O)C1=C(C)N(Cc2ccco2)C(=O)/C1=C\c1ccc(N(C)C)cc1 the results were FMDV inh inactive, MARV entry inh inconclusive, VACV mCherry inh inactive, Vaccinia Venus inactive, Lassa entry inh inactive and HCMV antiviral inactive.
CCN(CC)S(=O)(=O)c1ccc(C(=O)NC2CC(=O)N(c3ccc(OC)c(OC)c3)C2)cc1 (centres undefined) was read as FMDV inh inactive, VACV mCherry inh inactive, Vaccinia Venus inactive, Lassa entry inh inactive and HCMV antiviral inactive.
COc1ccc(CCNc2c3ccccc3nc3ccccc23)cc1OC was read as FMDV inh inactive, MARV entry inh inconclusive, VACV mCherry inh inactive[7.34 µM], Vaccinia Venus inactive[7.34 µM], Lassa entry inh inconclusive and HCMV antiviral -102.
COc1ccc(C2C3C(=O)N(Cc4ccccc4)C(=O)C3ON2c2ccccc2)c(OC)c1OC (centres undefined) was read as FMDV inh inactive, MARV entry inh inconclusive, Vaccinia Venus inactive, Lassa entry inh 5.6µM and HCMV antiviral inactive.
CCCCNC(=O)N[C@H]1CC[C@@]23CCCN2C(=O)CCC[C@H]3[C@H]1CCC was read as HCMV antiviral inactive.
Screening COC(=O)N/N=C/c1cc(N=Nc2ccccc2Cl)ccc1O returned FMDV inh inactive, VACV mCherry inh inactive[7.34 µM], Vaccinia Venus inactive[7.34 µM] and HCMV antiviral inactive.

Assay outcomes (PubChem BioAssay)
